Results filed as inconclusive are left out. Calls of active or inactive are those of the source. The calls were made as follows: active = hit-call score of the fitted dose curve at least 0.9, where 1 is the maximum; inconclusive = response in the unintended direction; inactive = score below 0.9.

For 40 compounds, outcome results are on record in PubChem BioAssay (EPA / NIEHS).

In this assay the target is Estrogen-related receptor gamma (Homo sapiens) (UniProt P62508). In words: ATG_ERRg_TRANS: Attagene TRANS-FACTORIAL HepG2 Assay for human Estrogen-Related Receptor gamma (ERRg) (AID 2282977).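 Also: hits increase reporter signal over DMSO so potencies reflect activators.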 As to conditions: HepG2 Attagene TRANS reporter, ERRg transactivation. Here is the method: ATG_TRANS is a cell-based, multiplexed-readout assay that uses HepG2, a human liver cell line, with measurements taken at 24 hours after chemical dosing in a 24-well plate.ATG_ERRg_TRANS is one of 30 assay component(s) measured or calculated from the ATG_TRANS assay. It is designed to make measurements of mRNA induction, a form of inducible reporter, as detected with fluorescence intensity signals by Reverse transcription polymerase chain reaction (RT-PCR) and Capillary electrophoresis technology.Data from the assay component ATG_ERRg_TRANS was analyzed into 1 assay endpoint. This assay endpoint, ATG_ERRg_TRANS, was analyzed in the positive analysis fitting direction relative to DMSO as the negative control and baseline of activity. Using a type of inducible reporter, measures of mRNA for gain-of-signal activity can be used to understand the reporter gene at the transcription factor-level as they relate to the gene ESRRG. Furthermore, this assay endpoint can be referred to as a primary readout, because this assay has produced multiple assay endpoints where this one serves a reporter gene function. To generalize the intended target to other relatable targets, this assay endpoint is annotated to the nuclear receptor intended target family, where the subfamily is steroidal.
Sequence of Estrogen-related receptor gamma (Homo sapiens) (P62508 whole entry, looked up): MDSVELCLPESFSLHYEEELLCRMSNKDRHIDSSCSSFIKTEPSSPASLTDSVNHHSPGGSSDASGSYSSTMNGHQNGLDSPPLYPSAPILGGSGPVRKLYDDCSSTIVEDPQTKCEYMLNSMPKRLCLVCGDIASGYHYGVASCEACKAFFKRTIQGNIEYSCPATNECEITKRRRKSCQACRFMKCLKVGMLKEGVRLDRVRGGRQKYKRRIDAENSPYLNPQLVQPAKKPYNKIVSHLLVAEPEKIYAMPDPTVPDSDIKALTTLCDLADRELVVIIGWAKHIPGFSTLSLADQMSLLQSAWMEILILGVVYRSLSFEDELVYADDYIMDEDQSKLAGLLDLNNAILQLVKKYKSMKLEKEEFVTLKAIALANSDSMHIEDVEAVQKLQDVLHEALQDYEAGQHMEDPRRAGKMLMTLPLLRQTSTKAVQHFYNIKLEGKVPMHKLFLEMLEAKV
Human liver HepG2 cells are transiently transfected with multiple reporter transcription units (MRTUs) in 6-well plates using FuGene 6 reagent (Roche; 3 ml FuGene/1 mg DNA). The MRTU constructs are regulated by a cis-regulating element (promoter). […] A major difference between the CIS and TRANS system is that in CIS activities of endogenous TFs are measured, whereas the TRANS assay evaluates changes in activities of exogenous, chimeric NR-Gal4 proteins. […] At the end of 24 hour incubation, total RNA was isolated using TriZol reagent (Invitrogen). The isolated RNA is then reverse-transcribed using oligo(dT) primer and Mo-MLV reverse transcriptase (Invitrogen) with DNAse I (Ambion) treatment for 30 min. The one-tenth of the produced cDNA was amplified by PCR using Taq DNA polymerase (Invitrogen) and two reporter sequence-specific primers. The PCR products were fluorescently labeled by primer extension with 6-arboxyfluorescein (6-FAM) 5'-labeled reporter sequence-specific primer (2 min at 95 C, 20 s at 68 C and 10 min at 72 C) and these products were digested with 5U of HpaI (New England Biolabs) for 2h at 37 C. The fragments were purified using Qiaquick PCR columns (Qiagen), analyzed on an ABI 3130xL genetic analyzer (Applied Biosystems) with peak positions identified by using a set of X-rhodamine (ROX)-labeled MapMarker1000 molecular weight standards (BioVentures). The raw capillary electrophoresis data was processed using Attagraph software (Attagene).
`Nc1ccc([N+](=O)[O-])cc1N`: the result was inactive.
With `CC(C)C(=O)Cl`, the outcome was inactive.
For `Cc1ccccc1CCl`, the compound was classed as inactive.
With `Nc1ccccc1C(=O)OCCc1ccccc1`, the compound was called inactive.
Turning to `O=C=Nc1ccccc1`, the result was inactive.
Take `O=[N+]([O-])C=Cc1ccccc1`: the call was inactive.
In the case of `C=COCCCl`, the outcome was inactive.
For the compound `C[N+](=O)[O-]`, the compound was called inactive.
For `O=S(=O)(c1ccccc1)c1ccccc1`, the result was inactive.
The same measure for `CC1(C)CC(=O)CC(C)(C)N1[O]`: “inactive”; for `C=CC(=O)OCCCCOC(=O)C=C`: “inactive”.
To `O=C(NCNC(=O)NC1C(=O)NC(=O)N1CO)NC1C(=O)NC(=O)N1CO` (stereo not given) belongs “inactive”.
Consider `N#CCNCC#N`, for which the outcome was inactive.
For `N#Cc1cc(I)c(O)c(I)c1`, the outcome was inactive.
On to `O=C1C(Cl)=C(Cl)C(=O)C(Cl)=C1Cl`, for which the call was inactive.
Regarding `CC(C)CCCCCCCOC(=O)c1ccccc1C(=O)OCCCCCCCC(C)C`, the outcome was inactive.
In the case of `COC(C)(C)CCC[C@H](C)C/C=C/C(C)=C/C(=O)OC(C)C`, the compound was classed as inactive.
On to `C=CC(=O)OCC(CC)CCCC` (stereo not given), for which the outcome was inactive.
With `C[C@]12CC[C@H](O)C[C@H]1CC[C@@H]1[C@@H]2C[C@@H](O)[C@]2(C)[C@@H](C3=CC(=O)OC3)CC[C@]12O`, the result was inactive.
To `O=C(O)CCl` belongs “inactive”.
`O=[N+]([O-])c1cc([N+](=O)[O-])c2ccccc2c1`: the result was inactive.
To `Cc1ccc(N(SC(F)(Cl)Cl)S(=O)(=O)N(C)C)cc1` belongs “inactive”; to `O=CNC(N1CCN(C(NC=O)C(Cl)(Cl)Cl)CC1)C(Cl)(Cl)Cl` (stereo not given), “inactive”.
On to `CCCCCCC1CCOC1=O` (stereo not given), for which the result was inactive.
The same measure for `O=c1[nH]c(Cl)c(Cl)cc1Cl`: “inactive”; for `COC(=O)COc1ccc(Cl)cc1Cl`: “inactive”; for `Nc1ccc(Cl)c(Cl)c1`: “inactive”.
On to `S=c1[nH]c2ccccc2[nH]1`, for which the result was inactive.
In the case of `CCOP(=O)(OCC)OCC`, the outcome was inactive.
The same measure for `O=c1c2ccccc2c(=O)c2c1cc(Cl)c1[nH]c3c([nH]c12)c(Cl)cc1c(=O)c2ccccc2c(=O)c13`: “inactive”; for `CC(Cc1ccc(C(C)(C)C)cc1)CN1C[C@@H](C)O[C@@H](C)C1` (stereo not given in full): “inactive”.
Take `CCOC(=O)NC(=S)Nc1ccccc1NC(=S)NC(=O)OCC`: the compound was called inactive.
As to `CC(C)(C)C(=O)CCl`, the compound was classed as inactive.
In the case of `Clc1ccc(-c2ccccc2)cc1`, the result was inactive.
Consider `C#CC1(O)CCCCC1`, for which the call was inactive.
Turning to `CCNCC`, the outcome was inactive.
The same measure for `CC(C)c1ccc(O)cc1`: “inactive”.
Regarding `[CH3][Sn]([CH3])([Cl])[Cl]`, the result was inactive.
As for `C=C(Cl)Cl`, the compound was classed as inactive.
With `ClC1=C(Cl)[C@]2(Cl)[C@@H]3[C@@H](Cl)[C@H](Cl)C[C@@H]3[C@@]1(Cl)C2(Cl)Cl`, the result was inactive.
